Reference: the OligoGym collection

biological target: CTLA4; assay: pooled miR-30 sensor sort-seq; sequence = guide strand; conditions: shRNA

| Sequence | sensor-assay potency score (higher = more potent) |
| --- | --- |
| TTTCACATTCTGGCTCTGTTGG | -0.615 |
| TTACATAAATCTGGGTTCCGTT | -0.355 |
| TCAATTACATAAATCTGGGTTC | -0.428 |
| TTGCTTTTCACATTCTGGCTCT | 0.296 |
| TTTGCTCAAAGAAACAGCTGTG | 0.483 |
| TTGCTCAAAGAAACAGCTGTGA | -0.0499 |
| TTTTGCTCAAAGAAACAGCTGT | 0.613 |
| TTTTCTTTAGCATTTTGCTCAA | -0.539 |
| TTTTCTTTAGCAATTACATAAA | -1.29 |
| TTCTTTAGCATTTTGCTCAAAG | -0.747 |

biological target: CTNNAL1; assay: as above; conditions: shRNA

| Sequence | sensor-assay potency score (higher = more potent) |
| --- | --- |
| TTGAACACTGGAAGTAAGCTTT | 0.00936 |
| TTGTCTTCGTAATACACTTGTC | -0.611 |
| ATTTTGTCTATCTCCACTCAGA | -0.843 |
| TTGTTTTCTTGCTTTGAGCTTG | 0.085 |
| TTGTAACTGAGACCCATCCGTT | -0.457 |
| TAGTTGATGAATTAAATCCTGG | -0.667 |
| TTATTTGTAACTGAGACCCATC | -0.547 |
| TTTCTTGATGTTATTATCTGTT | -0.648 |
| TTCATTAAGACTGTGACTGATT | 0.0876 |
| TTCATTTCCAAATTGACTGAAT | 0.0043 |
| TTCAGCAGCAGAAATTATCTGT | 0.229 |
| TCGACAGGTCTCAACAAGCTGC | -0.481 |

biological target: CTNNBIP1; assay: as above; conditions: shRNA

| Sequence | sensor-assay potency score (higher = more potent) |
| --- | --- |
| ATCTCCTCCGGACTCTTCCCGG | -1.21 |
| TTCTGCTGAATGTACATCTCCT | -0.0119 |
| CTGAATGTACATCTCCTCCGGA | -0.773 |
| TGAATGTACATCTCCTCCGGAC | -0.75 |
| TGATCCCATCTTCCGCAGCATG | -1.86 |
| TCTGCTGAATGTACATCTCCTC | -0.574 |
| TCGGACCTTCTGCTGAATGTAC | -1.3 |
| TTGATATCAGCAGAACACCTGC | -0.0972 |
| TGGCTGTCAGGTTTGATCCCAT | -0.741 |
| TTGACCACCCCTGCATAGGTGC | -1.01 |
| TCTCCTCCGGACTCTTCCCGGG | -0.954 |
| ATAGGTGCGCAGGAACTCCTCC | -0.215 |

biological target: CTNNBL1; assay: as above; conditions: shRNA

| Sequence | sensor-assay potency score (higher = more potent) |
| --- | --- |
| TTTTTTTGTCATCATCCGCTTC | -0.298 |
| TGAACTTCTCTGGATTGTCTGG | -0.725 |
| ATCTGTATTATCGTGTCCGAGC | -1.22 |
| TATCGTGTCCGAGCAAGCCGAG | -1.14 |
| TACAGCATTCAGCTCCACCAGA | -0.685 |
